Assay outcomes deposited in PubChem BioAssay by National Center for Advancing Translational Sciences (NCATS).
Shiga toxin inh – blocks Shiga toxin action in Vero cells; Vero cells, Shiga toxin protein synthesis inhibition reporter; inhibition, % at 38.7 µM; hit rate 9.2% among 290,000; AID 2315; in the data active = inhibition mostly above about 28%, no sharp cut-off; inactive = mostly below about 43%
Cycloheximide cs – counter-screen for Shiga toxin inhibitors: cycloheximide protein synthesis inhibition. cell reporter, cycloheximide protein synthesis inhibition counterscreen. hit rate 12% among 300,000. AID 2314. max response, %; in the data active = max response mostly above about 13%, no sharp cut-off; inactive = mostly below about 14%; also: read at 38.3 µM for the half of the compounds with a filed dose
FMDV inh – foot and mouth disease virus antiviral activity. FMDV antiviral cell-based qHTS. Potency, µM (series often up to 57.9 µM), hits mostly inhibitors. hit rate 1.2% among 410,000; calls by dose curve; tested in HEK293T cells; also: read-out not given here; nearly all actives have a fitted effect of over 45% in size
Sm TGR inh – blocks Schistosoma mansoni thioredoxin glutathione reductase; hit rate 3% among 360,000; Q962Y6; Potency, µM (doses to about 114 µM), most hits filed as inhibitors; purified TGR, DTNB reduction, TNB absorbance 405 nm; active = well fitted inhibition curve with a large enough effect; inconclusive = small, poorly fitted or top-dose-only effect; inactive = no such curve, though single readings can be large or run the other way; also: nearly all actives have a fitted effect of over 60% in size
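First, TGR (20 nM dispensed) and NADPH were mixed with compound. Second, a 15 min room-temperature incubation followed. Third, further NADPH and then DTNB were added to start the reaction. Finally, TNB absorbance was monitored kinetically.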
Hits are given with their value; – = inactive; ? = inconclusive; · = no result shown; + = active, no number; ! = a repeat was not active; [ ] = remark or other dose. Compounds with a hit are over-represented: about 12% of the library has one in this group of screens.

SMILES	Shiga toxin inh	Cycloheximide cs	FMDV inh	Sm TGR inh
N/C(=N\OC(=O)c1cccc(Br)c1)c1ccccc1	59.4	26.6	–	–
O=C(NCc1ccccn1)Nc1cccc(F)c1	39.1	26.2	–	–
O=C(NCc1ccc(Cl)cc1)C1CCN(S(=O)(=O)c2ccccc2)CC1	–	–	–	25µM!
COC/C=C/C1=CC2=CC(=O)C(C)(OC(=O)c3cnc4ccccc4n3)C(=O)C2=CN1c1ccc(CO)cc1 (stereo not drawn)	–	–	·	45µM
CC(C)CN(CC(C)C)S(=O)(=O)c1ccc(C(=O)Nc2sc3c(c2C(N)=O)CCN(C(C)C)C3)cc1	·	·	–	–
Cc1ncc2c(c1CNS(=O)(=O)N(C)C)CCN(C(=O)/C=C/c1ccccc1F)C2	·	·	–	·
C#CCOCCOCCOCCNc1nc(N2CCOCC2)nc(N2CCN(C(=O)[C@H](CCC(=O)O)n3cc(C(N)[C@H](C)CC)nn3)CC2)n1 (stereo partly drawn)	–	–	–	20µM
CCOC(=O)c1c(C)[nH]c(N=Nc2cccc(OC)c2)c1C	154	58	–	–
Cc1ccc(-c2cn3c(n2)sc2cc(C(=O)NC4CCCCCC4)ccc23)cc1	·	·	–	–
CCCOc1ccc(/C(O)=C2/C(=O)C(=O)N(CCCn3ccnc3)C2c2cccs2)cc1 (stereo not drawn)	–	16	–	–
CCn1c(SCC(=O)N2CCc3ccccc32)nnc1-c1c[nH]c2ccccc12	–	–	32µM	–
Cc1cccc(-n2c(SCC(=O)Nc3ccc(C)c(C)c3)nc3n[nH]c(C)c3c2=N)c1	·	·	–	–
COc1ccc(-c2nnc(C3CCN(S(=O)(=O)c4cccc(Cl)c4)CC3)o2)cc1	·	·	–	–
CCOc1ccc(CNS(=O)(=O)c2cc3c(cc2C)NC(=O)CO3)cc1OC	·	·	–	–
Cc1ccc(C(=O)Nc2cccc(C(=O)N/N=C/c3ccccc3F)c2)cc1	72	47	–	–
C/C(O)=C1\C(=O)[C@@H]2[C@H]3c4c[nH]c5cccc(c45)C[C@H]3C(C)(C)N2C1=O	·	·	–	·
CCN(CC)S(=O)(=O)c1ccc(/C=C/C(=O)Nc2ccc(F)cc2F)cc1	64	32	?	–
O=C(NNc1nc2cc3c(cc2s1)OCO3)c1cccc(F)c1	+	61	–	–
Cc1cccc(C)c1OCC(=O)N/N=C/C=C/c1ccco1	–	–	–	16µM
Cc1ccc(C)c(SCC(=O)NCc2ccco2)c1	–	–	–	–
COc1ccccc1C(=O)Nc1ccc2c(c1)CN(Cc1cnc(C)s1)CC2	29	12	?	–
CCN1CC=C2C(C#N)=C(N)C(C#N)(C#N)C(CCc3ccccc3)C2C1 (stereo not drawn)	–	–	–	28µM
O=C(CN1CCCC1)Nc1ccc(OC(F)(F)F)cc1	·	20	–	–
COc1ccc(CNC(=O)C/C(C)=N/NC(=O)c2cnccn2)cc1	71	45	–	·
COCCOc1cc(NC(=O)CS(=O)CC(=O)N(C)C)c(Cl)cc1Cl (stereo not drawn)	–	–	–	–
SMILES	Shiga toxin inh	Cycloheximide cs	FMDV inh	Sm TGR inh
CCCCn1c(CCC)nc([N+](=O)[O-])c1Sc1ccc(Cl)cn1	–	–	?	22.4µM
COc1ccc(NC(=O)N/C=C/c2ccc(Cl)cc2)cc1	–	–	–	–
CC(C)CN1C(=O)c2ccc(C(=O)NCc3ccccn3)cc2C1=O	–	–	–	–
CC1=NN(C(=O)c2c(Br)cnn2C)C(O)(C(F)(F)F)C1 (stereo not drawn)	–	–	–	–
CCN(CC)c1ccc(/C=N/NC(=O)c2ccc3nc[nH]c3c2)cc1	–	–	–	–
Cc1ccc(Cl)cc1NC(=O)c1oc2ccc(S(=O)(=O)N3CCC4(CC3)OCCO4)cc2c1C	·	·	–	–
CCCSc1ncc(Cl)c(C(=O)N(Cc2ccc(N(C)C)cc2)C2CCS(=O)(=O)C2)n1 (stereo not drawn)	·	·	–	–
COc1ccc(OC)c(CCNC(=O)c2cnn(-c3ccccc3Cl)c2C2CCN(C(=O)OC(C)(C)C)CC2)c1	·	·	?	–
CN(Cc1cc2ccccc2[nH]c1=O)S(=O)(=O)c1ccccc1	–	19	–	–
CC(=O)NCCc1nc2cc(NC(=O)Nc3ccccc3)ccc2n1C	–	–	–	–
C/C(=N/NC(=O)c1ccc(C)s1)c1cccnc1	71	34	–	–
COc1ccc(C(=O)Oc2cccc(Nc3ncnc4ccccc34)c2)cc1OC	–	–	20µM	–
CC(=O)c1cccc(NC(=O)CC(c2ccc(C)cc2)N2Cc3ccccc3C2=O)c1 (stereo not drawn)	·	·	–	–
COc1ccc(-c2cc3ncc(-c4ccccc4)c(N)n3n2)cc1	61	36	–	–
CC(C)c1ccc(C2N3CC4(C)CN2CC(c2ccccc2)(C3)C4=O)cc1 (stereo not drawn)	·	·	–	–
Cc1ccc(OCc2nnc(NC(=O)c3ccco3)s2)cc1	–	–	–	–
CC1(C)CC(=O)c2c(-c3cccs3)n[nH]c2C1	90	18	–	–
O=C(Cn1c(=O)n(-c2ccccc2Cl)c(=O)c2sc3ccccc3c21)NC1CCCCC1	·	·	–	–
COc1cc(SC)ccc1C(=O)OCC(=O)NC(=O)NC(C)C	–	17.1	–	–
Cc1ccc2c(CN3CCCCC3)cc(=O)oc2c1	28.5	20.9	–	?
CC(=O)Nc1ccc(N=Nc2ccccc2)cc1	65	49	–	–
CC(=O)c1c(N=CN(C)C)nc(C)nc1-c1ccccc1	–	–	–	–
COc1ccccc1-c1nnc(SCC(=O)OC(C)C)o1	35	–	–	–
Cc1ccc(C(=O)Cc2ccccc2)c(O)c1	·	·	–	·
CCOC(=O)c1c(NC(=O)CCCOc2ccccc2C)sc2c1CCC(C)C2 (stereo not drawn)	·	·	–	–
SMILES	Shiga toxin inh	Cycloheximide cs	FMDV inh	Sm TGR inh
Nc1c(C(=O)O)ccc2c1C(=O)c1ccccc1C2=O	–	–	–	–
NC(=O)c1cccc2c3c([nH]c12)CCCC3	87	36	–	–
O=C(O)c1cccc(Nc2nc(-c3cc4ccccc4oc3=O)cs2)c1	74	41	–	–
Cc1ccc(/C=N/NC(=O)c2ccoc2C)o1	117	44	–	–
CC(C)Oc1ccc(Br)cc1C(=O)N/N=C/c1c[nH]c2ccccc12	–	–	–	–
Cc1cc(C(=O)COc2ncnc3sccc23)c(C)n1C1CC1	92	49	·	–
Cc1ccc(NC(=O)c2ccc(OC(=O)c3ccco3)cc2)cc1	73	36	·	–
CC(C)c1nc2ccc(NC(=O)C34CC5CC(CC(C5)C3)C4)cc2[nH]1	–	20	·	–
CCn1c(SCC(=O)N/N=C/C=C\c2ccco2)nc2ccccc21	–	–	–	22µM
Cc1c(C(=O)N/N=C/c2ccc(O)c(Br)c2)sc(N)c1C#N	–	–	–	?
